Screen size: about 69,000 compounds; about 8,600 (12%) showed an effect of 50% or more. The sample as a whole holds a higher share of strong results than the screen did.

In this assay the test system is Plasmodium berghei. Nature of the assay: Screen against P. berghei liver stage (PbLuc), transformed with Luciferase, at 10uM. The conditions noted are these: tested at 10 uM. The class given is functional, HepG2.
Regarding `OCCN1CCOC2(CCCN(c3cccc(F)c3)C2)C1` (stereo not given), the INHIBITION is on record as 43.8%.
Next, `Cc1ncc(C(=O)N2CC(C(=O)N3CCCCCC3)C2)c(C)n1`: 27.7045%.
Next, `c1cnc2c(c1)cc([C@H]1CCCO1)n2CCN1CCCCC1`: 35.3%; `Cc1ccc(-c2nc(CNC3CCc4ncnn4C3)co2)cc1` (stereo not given): 12.7%.
Next, `CCCN1CCCC2(CCN(Cc3noc(C4CCCC4)n3)C2)C1=O` (stereo not given): -15.8%; `CS(=O)(=O)N1CCC(NC(=O)COc2ccc(Cl)cc2)CC1`: -61.4%.
Turning to `CSCCN1CCN(c2nc(N)ncc2C)CC1`, the INHIBITION is listed as 19.4%.
Next, `CC(=O)Nn1ccc2c(nnc3c(-c4ccccc4)cnn32)c1=O`: 58.5%; `Cn1c(=O)c2cc(C(=O)NCCc3ccccc3)ccc2n(C)c1=O`: -0.371%; `Cc1cc(-c2cnn(CCNC(=O)C3CC3)c2C2CC2)on1`: 59.7%.
In the case of `CCOC(=O)N1CCC(OC)c2ccccc2N(CC(=O)NC)C(=O)C1` (stereo not given), the INHIBITION is recorded as 42.7%.
Consider `Cc1nonc1CN(C)Cc1nc(-c2cccc(F)c2F)oc1C`, for which the INHIBITION is 8.99%.
Next, `CCOC(=O)N1CCN(C(=O)CCn2cccc2)CC1`: 35%.
Next, `c1cc(CN2CCc3nc(N4CCOCC4)nc(NC4CC4)c3C2)co1`: -15.3%; `O=C1CCSCC(C(=O)NCc2nc(-c3ccccc3)no2)N1` (stereo not given): 14.3%; `CC(NC(=O)NCCCO)c1ccc2c(c1)NC(=O)CO2` (stereo not given): -11.4%.
Next, `CCOc1ccc(NCc2cnc(N3CCN(C)CC3)nc2)cn1`: -15.7%.
As to `OC1(CNCCc2nc3c(s2)CCCC3)CCNC1` (stereo not given), the INHIBITION amounted to -41.6%.
In the case of `COc1ccc(C(=O)N2CCC(Oc3cccc(C)c3)(C(=O)O)CC2)o1` it was 40.2%; in that of `COc1cccc(OC)c1CN1CC(O)CN(S(C)(=O)=O)CC1=O` (stereo not given), 46.4%; in that of `CCN(Cc1noc(CC(C)C)n1)Cc1cccc(F)c1O`, 45.2%.
For `FC(F)(F)c1cccc(OC2CCN(Cc3ccccn3)CC2)c1`, the INHIBITION is listed as 40.7%.
In the case of `Cn1ncc2c(NCC3CCS(=O)(=O)C3)nc(C3CCCC3)nc21` (stereo not given), the INHIBITION turned out to be 15.1%.
Next, `CCN1CC(COC(=O)c2ccc(Br)cc2F)CC1=O` (stereo not given): 0.0459%.
In the case of `Cn1cc(CN2CCC3(CC(=O)N(c4ccc5c(c4)OCO5)C3)C2)cn1` (stereo not given) it was 27.3%.
Next, `CC(C)c1nccn1Cc1cc(C(=O)NCC(F)(F)F)n[nH]1`: 94%.
Take `O=C(NCC(=O)N1CC2(CCCC2)c2c(F)cccc21)C1CC1`: the INHIBITION worked out at 40.5%.
Next, `Cc1cccc(=O)n1CCCNc1nc(N(C)C)nc2c1CCNC2`: 10.9%; `CCN(CC)C(=O)N1CCN(C2=NCC(C)S2)CC1` (stereo not given): 65.7%.
Next, `O=C(O)CC(NC(=O)c1ccccc1OC(F)F)c1cccs1` (stereo not given): 68.8%; `CCN(Cc1nc2c(cnn2C)c(=O)[nH]1)c1ccc(F)cc1`: 29.7%.
In the case of `CN(Cc1nccn1C)C(CO)c1cccc(Br)c1` (stereo not given) it was 33.7%.
On to `CCCc1nc(N2CCCC(CCOC)C2)c2cnn(C)c2n1` (stereo not given), for which the INHIBITION stood at 40.6%.
In the case of `Cc1ccsc1C(O)CNC(=O)Cc1ccc(F)cc1` (stereo not given) it was 56%.
In the case of `CN(C(=O)c1cccc2[nH]ncc12)C1CCN(c2ccccn2)CC1` it was 59.7%; in that of `CC(C)c1nc2n(n1)CC(NCc1nnc(C3CC3)o1)CC2` (stereo not given), -2.53%.
Next, `Cc1cc(C(=O)NCC2CCS(=O)(=O)C2)ccc1NC(=O)c1ccco1` (stereo not given): 40.2%.
With `CC(C)c1nc(CN2CCN(C(=O)OC(C)(C)C)C(C)C2)no1` (stereo not given), the INHIBITION came to -9.35%.
In the case of `O=S(=O)(Cc1ccccc1)NCC1CCN(c2cnccn2)CC1` it was -45.8%.
Next, `Cc1ccc(NC2CCN(C(=O)c3ccc(Cl)o3)CC2)nn1`: -33.5%; `Cc1cnc(NC(C)Cc2cccnc2)nc1N(C)C` (stereo not given): 55%.
In the case of `CC(O)CN1CCN(Cc2cccc(C(=O)N3CCCCC3)c2)CC1` (stereo not given) it was 37.9%; in that of `CCCOC(C)C(=O)NCc1cc2n(n1)CCCN(C1CCCCC1)C2` (stereo not given), 14.8%.
For `CC1=Nc2c(c(=O)[nH]n2C2CCOCC2)C(c2cccc(O)c2)S1` (stereo not given), the INHIBITION is recorded as 0.29%.
On to `Cc1nn(C)c2c(N3CCSCC3)nc(C3CC3)nc12`, for which the INHIBITION is 22.6%.
Regarding `CCCn1cc(C(=O)NC(C)c2c(C)nn(CC)c2C)c(C)n1` (stereo not given), the INHIBITION was 43%.
Regarding `CN(C)c1nccc(N2CCO[C@H]3CN(Cc4ccsc4)C[C@H]32)n1`, the INHIBITION was 65.1%.
Turning to `c1cnc(N2C[C@H]3CCN(Cc4ccncc4)C[C@H]3C2)nc1`, the INHIBITION amounted to 58.4%.
As to `Cc1nn(C)c(C)c1NC(=O)c1cccc(CN2C[C@H]3CC[C@@H](C2)N3)c1`, the INHIBITION is given as 16%.
In the case of `CCCC1CCCN(C(=O)CCn2cccn2)CC1` (stereo not given) it was 30.76%; in that of `CCCS(=O)(=O)N1Cc2nccn2CC(CN2CCCC2)C1` (stereo not given), 30.3%; in that of `Cc1nn(C)cc1C(=O)N1CCCn2nc(CN3CC[C@H](F)C3)cc2C1`, 38.5%.
In the case of `CN1CCN(C(=O)Cc2cccc(F)c2)Cc2cccnc21` it was -3.19%; in that of `CNc1nc(CNC(=O)Nc2ccc(OC(C)C)cc2F)cs1`, 72.3%; in that of `Cc1ccc(CNCC2CCN(CC(O)c3ccccc3)CC2)o1` (stereo not given), -23.8%.
As for `O=C(c1cnc(NCc2cccnc2)c(Cl)c1)N1CCCCC1`, the INHIBITION is on record as 56.3%.
For the molecule `COc1cccc(OCCN2CC[C@@](O)(C3CCOCC3)[C@H](C)C2)c1`, the INHIBITION was 49.3%.
Next, `O=C(COc1ccccc1F)NCC(O)(c1ccccc1)C1CC1` (stereo not given): -22.7%.
Next, `Cn1nccc1C(=O)N1Cc2ccccc2OC2(CCOCC2)C1`: 29.2%; `CC(NC(=O)Cn1ccc(=O)n(C)c1=O)c1ccccc1F` (stereo not given): -27.8%; `COC(=O)CNC(=O)c1nc(Cl)sc1C(C)C`: -17.6%.
Turning to `COCC(=O)NCc1nn(CCN2CCCC2)c(=O)c2ccccc12`, the INHIBITION amounted to 31.3%.
For `Cc1nc(C(C)C)sc1C(=O)N1CCC(C(N)=O)CC1`, the INHIBITION stood at -49.2%.
Next, `CCC1(CC)CC(=O)N(CC(O)c2ccc(Cl)cc2)C1=O` (stereo not given): 7.3%; `Cn1ncc(C(=O)N2CCN(C(=O)c3ccco3)CC2)c1Cl`: 36.5%.
